Inconclusive results are not listed. A call without a number means that no potency is given here. A number with no mark means an inactive call. The source made the active and inactive calls. Calls follow the shape of the dose curve; as a rule, active = well fitted curve in the direction sought with a large enough effect; inconclusive = small, poorly fitted or top-dose-only effect, or another doubt; inactive = no such curve, though single readings can be large; an effect the other way counts as inactive or inconclusive.
Legend:
[1] = tested on: Zika virus NS2B-NS3 protease (unlinked complex); assay: Primary screen GU Rhodamine qHTS for Zika virus inhibitors: Unlinked NS2B-NS3 protease assay (AID 1347159); also: nearly all actives have a fitted effect of over 60% in size
Method in brief: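 Buffer 10 mM Tris-HCl pH 8.0, 0.01% Tween 20. Unlinked protease 25 nM; compound preincubation 15 min, RT, protected from light. Substrate Rhod110, 1.5 microM; ~15% conversion in 15 min.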

[2] = tested on: Zika virus NS2B-NS3 protease (linked construct); assay: Primary screen NINDS Rhodamine qHTS for Zika virus inhibitors (AID 1347160); also: nearly all actives have a fitted effect of over 55% in size
Method in brief: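 Aprotinin served as in-plate control. Conditions: 25 nM linked NS2B-NS3, pH 8.0 Tris buffer, titrated compounds, 15 min preincubation and 15 min reaction with 1.5 microM Rhod110 substrate at room temperature.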

[3] = qHTS to identify inhibitors of the type 1 interferon - major histocompatibility complex class I in skeletal muscle: primary screen against the NCATS Mechanism Interrogation Plate v5.0 (MIPE) Libary (AID 1347411); also: nearly all actives have a fitted effect of over 65% in size; also: potency is read from the fitted curve at half-maximal effect
Method in brief: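 HLA-B HiBit myoblasts, dexamethasone-free medium + 4 ng/ml IFN-b, 24 h compound, 11-pt 1:3 from 46 uM final. Readout: Nano-Glo HiBiT lytic luminescence after 10 min lysis, RT.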

[4] = biological target: Calcium and integrin-binding protein 1 (Homo sapiens) (UniProt Q99828); assay: Primary qHTS for Identification of Calcium Integrin Binding Protein 1 (CIB1) Competitor (AID 1508620);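 also: GST tagged CIB1 binding a fluorescein labelled alphaIIb integrin peptide tracer; top concentration of the series differs between compounds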
Method in brief: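 Fluorescence polarization competition: GST-tagged CIB1 (1 uM final) preincubated with compound 15 min at room temperature, then FITC-labelled alphaIIb peptide (100 nM final) added. After 15 min at room temperature, polarization read at Ex 480/Em 540.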

Calcium and integrin-binding protein 1 (Homo sapiens), sequence (Q99828 whole entry, looked up): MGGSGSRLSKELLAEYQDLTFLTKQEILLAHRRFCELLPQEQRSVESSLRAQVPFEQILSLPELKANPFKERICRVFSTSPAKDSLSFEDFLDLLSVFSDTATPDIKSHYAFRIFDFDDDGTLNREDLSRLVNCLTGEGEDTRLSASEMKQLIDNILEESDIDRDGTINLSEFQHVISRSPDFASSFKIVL

| Structure (SMILES) | Potency [1] | Potency [2] | Potency [3] | outcome [4] |
| --- | --- | --- | --- | --- |
| CC(C)(C)c1cc(NC(=O)Nc2ccc(-c3cn4c(n3)sc3cc(OCCN5CCOCC5)ccc34)cc2)no1 | inactive | inactive | inactive | inactive |
| COc1cc2c(Oc3ccc4[nH]c(C)cc4c3F)ncnc2cc1OCCCN1CCCC1 | inactive | inactive | 20.8 µM (active) | inactive |
| C[C@@H](Oc1cc(-c2cnn(C3CCNCC3)c2)cnc1N)c1c(Cl)ccc(F)c1Cl | inactive | inactive | 14.7 µM (active) | inactive |
| Cc1ccc2nc(NC(=O)CSc3nc4c(c(=O)n3-c3ccccc3)SCC4)sc2c1 | inactive | inactive | inactive | inactive |
| Cc1[nH]nc2ccc(-c3cncc(OC[C@@H](N)Cc4ccccc4)c3)cc12 | inactive | inactive | 1.86 µM (active) | inactive |
| CC(C)CC(=O)Nc1n[nH]c2c1CN(C(=O)C1CCN(C)CC1)C2(C)C | inactive | inactive | 1.04 µM (active) | inactive |
| CN(C)CC(C)(C)CNc1nn2c(-c3ccccc3)nnc2cc1C1CCC1 | inactive | inactive | inactive | inactive |
| Cc1ccc(C(N)=O)cc1Nc1nccc(-c2cn(C(C)C)c3cnccc23)n1 | inactive | inactive | 8.29 µM (active) | inactive |
| CNC(=O)CN1CCC(Oc2cc3c(Nc4cccc(Cl)c4F)ncnc3cc2OC)CC1 | inactive | inactive | inactive | inactive |
| COc1ccc(F)c(F)c1C(=O)c1cnc(NC2CCN(S(C)(=O)=O)CC2)nc1N | inactive | inactive | 2.94 µM (active) | inactive |
| CCCNC(=O)Nc1ccc(Oc2ncnc3cc(OC)c(OC)cc23)cc1Cl | inactive | inactive | inactive | inactive |
| Nc1ccccc1NC(=O)c1ccc(CNc2nccc(-c3cccnc3)n2)cc1 | inactive | inactive | 7.39 µM (active) | inactive |
| CC(C)c1cnn2c(NCc3ccccc3)cc(N[C@@H](CO)[C@H](O)CO)nc12 | inactive | inactive | 0.186 µM (active) | inactive |
| COc1ccc2c(c1)CC[C@@H](CN(C)CC(=O)O)[C@H]2c1ccccc1 | inactive | inactive | inactive | inactive |
| CNc1nccc(-c2cccnc2Oc2cc(C(=O)Nc3cccc(C(F)(F)F)c3)ccc2C)n1 | inactive | inactive | 5.87 µM (active) | inactive |
| CCc1cc2c(cc1N1CCC(N3CCOCC3)CC1)C(C)(C)c1[nH]c3cc(C#N)ccc3c1C2=O | inactive | inactive | inactive | inactive |
| Nc1nc(NCCNc2ncc(-n3ccnc3)c(-c3ccc(Cl)cc3Cl)n2)ccc1[N+](=O)[O-] | inactive | inactive | 14.7 µM (active) | inactive |
| N#CCNC(=O)c1ccc(-c2ccnc(Nc3ccc(N4CCOCC4)cc3)n2)cc1 | inactive | inactive | 11.7 µM (active) | inactive |
| C1Cc2[nH]nc(-c3nn[nH]n3)c2C1 | inactive | inactive | inactive | inactive |
| COC(=O)c1ccc2c(C(=Nc3ccc(N(C)C(=O)CN4CCN(C)CC4)cc3)c3ccccc3)c(O)[nH]c2c1 | inactive | inactive | 16.5 µM (active) | inactive |
| COc1cccc2nc(-c3cccs3)nc(NN3C(=O)C=C(C)C3=O)c12 | inactive | inactive | 2.94 µM (active) | inactive |
| NC(=O)c1c(OCc2c(F)cc(Br)cc2F)nsc1NC(=O)NCCCCN1CCCC1 | inactive | inactive | 33 µM (active) | inactive |
| C=CCn1c(=O)c2cnc(Nc3ccc(N4CCN(C)CC4)cc3)nc2n1-c1cccc(C(C)(C)O)n1 | inactive | inactive | inactive | inactive |

— PubChem BioAssay (NCATS)
